Assay outcomes from PubChem.
A selection: hits, their analogues and other compounds. The true share with any hit is near 28%.
CYP2C19 act: increases human CYP2C19 enzyme activity | 96,000 tested, under 10 active | activation factor at 5 µM | P33261 | recombinant CYP2C19, luciferin-H EGE luminescence; active compounds read high; 0 = fully inhibited enzyme, 1 = untreated enzyme | AID 1025;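 active = activation factor of at least 2 at 5 µM in the primary screen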;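 also: 0 = wells with 2.5 mM tranylcypromine and 1 = vehicle-only wells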
PLK1 PBD inh: inhibitors of human Plk1 polo box domain binding | inhibition, %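 (tested at about 20 µM)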 | hit rate 0.13% among 97,000 | P53350 | Plk1 PBD phosphopeptide binding, fluorescence polarization | AID 693; in the data active = inhibition above about 34%, passing the limit was not always enough
CYP2C9 activ: activators of human CYP2C9. recombinant CYP2C9, luciferin-H conversion, luminescence; active compounds read high; factor 1 = untreated enzyme, 0 = blocked. activation factor at 5 µM. AID 1024. hit rate 1.4% among 96,000. P11712;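 active = activation factor of 2 or more for CYP2C9 at a 5 µM dose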;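 also: 0 = sulfaphenazole-blocked wells and 1 = vehicle-only wells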
Target sequence (P11712 whole entry, looked up): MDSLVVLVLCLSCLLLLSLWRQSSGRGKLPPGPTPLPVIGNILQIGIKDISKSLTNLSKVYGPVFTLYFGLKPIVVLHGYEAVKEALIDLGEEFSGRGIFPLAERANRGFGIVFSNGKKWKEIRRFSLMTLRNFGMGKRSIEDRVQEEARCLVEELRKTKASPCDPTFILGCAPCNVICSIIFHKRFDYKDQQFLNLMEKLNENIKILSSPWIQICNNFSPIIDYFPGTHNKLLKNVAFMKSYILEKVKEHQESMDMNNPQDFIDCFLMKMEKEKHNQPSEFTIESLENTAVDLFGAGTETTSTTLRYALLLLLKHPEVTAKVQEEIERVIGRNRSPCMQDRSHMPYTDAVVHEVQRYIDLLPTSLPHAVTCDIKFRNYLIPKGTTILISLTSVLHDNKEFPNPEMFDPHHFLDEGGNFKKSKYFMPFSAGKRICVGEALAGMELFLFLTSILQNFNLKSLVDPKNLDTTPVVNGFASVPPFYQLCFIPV
CYP2C9 inh: blocks human cytochrome P450 2C9. P11712. inhibition, % at 5 µM. hit rate 20% among 96,000. CYP2C9 Supersomes, luciferin-H conversion, luminescence;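 active = blocking of liver enzyme CYP2C9 beyond about 50% at 5 µM, limit read from the data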
CYP2C19 inh: human CYP2C19 inhibition | P33261 | CYP2C19 Supersomes, luciferin-H EGE luminescence, 30 min | inhibition, % at 5 µM | hit rate 21% among 96,000 | AID 778;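 active = CYP2C19 inhibition above a set limit at 5 µM in the primary screen, cut at about 50% in these data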;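 also: plate controls were negative control wells for no effect and 2.5 mM tranylcypromine positive control for full effect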
PLK1 inh: PLK1 (human) kinase inhibition. P53350. recombinant PLK1 kinase, TR-FRET peptide phosphorylation. inhibition, % at 10 µM. hit rate 0.53% among 97,000. AID 619;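 active = inhibition of 50% or more in the single-concentration screen; inactive = inhibition below 50%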;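 also: 0% = DMSO max control and 100% = H-89 dihydrochloride min control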
* marks the source's active call; other numbers are inactive results; x = no result given.

SMILES	CYP2C19 act	PLK1 PBD inh	CYP2C9 activ	CYP2C9 inh	CYP2C19 inh	PLK1 inh
NC(=O)CSc1nnc2sc3ccccc3n12	1.1	7	1.1	-13	-5	-9
C/C(=N\NC(=O)CSCc1cccc(Br)c1)c1ccc([N+](=O)[O-])cc1	0.7	-13	0.6	40	27	-4
Cc1ccc(NC(=O)c2cnn(-c3ccccc3)c2NC(=O)c2ccco2)cc1C	1	2	0.6	40	3	0
CC1(C)Oc2ccc(C(=O)NC3CCCC3)cc2N(CC(=O)NC2CCCCC2)C1=O	0.7	1	0.2	82*	34	-8
CCN(CC)CCn1c(O)c(N=O)c2ccccc21	0.9	-18	0.9	7	6	4
CCOC(=O)c1nnn(-c2nonc2N)c1-c1ccc(C)cc1	0.6	-5	0.7	30	40	0
O=C(Nc1nccs1)C1C2/C=C\CCCCC21 (configuration not stated)	1	-14	0.8	18	1	-12
COc1ccc(C(=O)NCCNC(=O)c2cc(OCC(F)(F)F)ccc2OCC(F)(F)F)cc1	1	-4	0.9	10	-3	1
O=C(COC(=O)CC1CCCC1)Nc1cc2c(cc1Cl)C(=O)c1ccccc1C2=O	0.4	3	0.6	42	61*	-3
CCOc1cccc(-c2nnc(SCC(=O)Nc3cccc(OC)c3)n2N)c1	0.9	-15	0.6	43	13	3
CC(C)N(CCCNC(=O)CC1Oc2ccccc2NC1=O)Cc1ccccc1 (configuration not stated)	1	-36	1.1	-5	-3	-5
C=CCNc1nc(SCC=C)nc2ccsc12	0.6	-12	1.8	-82	41	-7
CC1CCCCN1C(=O)CSc1nnc(-c2ccc(Cl)s2)o1 (configuration not stated)	0.1	3	0.4	56*	95*	-14
Cc1ccc(S(=O)(=O)N2CCOCC2)cc1C(=O)OCC(=O)N1CCc2ccccc2C1	0.3	-10	0.2	78*	75*	-16
CC1(C)CC(=O)C=C(NC2CCCCCCC2)C1	x	-10	x	x	x	-3
CCOc1ccc(C2OC(=O)Cc3cc(OC)c(OC)cc32)cc1 (configuration not stated)	0.6	-31	0.7	26	35	-7
O=S(=O)(Nc1ccc(-c2cn3ccsc3n2)cc1)c1ccc2c(c1)OCCO2	0.2	12	0.1	91*	76*	-10
COc1ccccc1NS(=O)(=O)c1ccc(NC(=O)c2nc3ncccn3n2)cc1	0.7	0	1.1	-6	34	-7
CCOC(=O)c1oc2ccc3c(c2c1C)C(=O)CC1(CCN(C(=O)OCC)CC1)O3	0.5	x	0.5	51*	52*	x
COc1ccc(-c2noc(CCC(=O)Nc3cc(OC)ccc3OC)n2)cc1	0	-6	0.2	82*	98*	-8
Cc1ccc(F)cc1NC(=O)Cc1ncc(C(F)(F)F)cc1Cl	0.5	6	0.9	7	51*	-12
COc1ccccc1-c1ccc(Nc2cccc(C(C)=O)c2)nn1	0.2	10	1.5	-49	80*	-7
CCOc1ccccc1Nc1nc(-c2sc(NC(=O)c3ccc([N+](=O)[O-])cc3)nc2C)cs1	0.6	-18	0.7	34	41	-19
CCOC(=O)C1=C(C)OC(N)=C(C#N)C1c1cc2c(cc1Br)OCO2 (configuration not stated)	0.1	-30	0.6	42	93*	-10
O=C(Oc1ccccc1OC(=O)N1CCOCC1)N1CCOCC1	0.9	-20	1	-4	8	-9
SMILES	CYP2C19 act	PLK1 PBD inh	CYP2C9 activ	CYP2C9 inh	CYP2C19 inh	PLK1 inh
CCOC(=O)N1CCN(C(=O)c2ccc(N(Cc3ccc(C)cc3)S(C)(=O)=O)cc2)CC1	0.3	21	0.1	86*	65*	-12
COc1ccc(N2C(=O)C(CC(=O)Nc3ccccc3)N(Cc3ccc4c(c3)OCO4)C2=O)cc1 (configuration not stated)	0.9	2	0.8	18	7	-11
O=C(OC(C(=O)NC1CCCC1)c1ccccn1)c1cccs1 (configuration not stated)	0.9	3	1	0	6	-3
CCN(C(=O)CCc1nc(-c2ccccc2F)no1)c1cc(OC)ccc1OC	0.1	1	0.1	94*	94*	0
O=C1Nc2ccccc2C12OCCCO2	1	19	1.1	-7	4	-9
Cc1c(C)n(C(=O)CN2CCC(C)CC2)c2ccccc12	0.4	-13	1.1	-7	57*	-9
Cc1ccc(S(=O)(=O)c2c(N)n(Cc3ccco3)c3nc4ccccc4nc23)cc1C	0.5	14	0.4	65*	54*	-6
CCC(CC)C(=O)NCCNC(=O)C(CC)CC	0.9	0	0.9	6	6	-7
N#C/C(=C(/O)CSc1nnc(Cc2cccs2)n1C1CCCCC1)c1nc2ccccc2[nH]1	0.4	x	0.6	37	61*	x
CCC(CO)NCCNC(CC)CO (configuration not stated)	1.1	-3	1.1	-10	-10	-9
CN1CC(=O)N(CCOc2ccccc2)C1=O	1	x	1	-2	3	x
CC1CN(c2nc3ccccc3nc2C(C#N)C(=O)NCc2ccc3c(c2)OCO3)CC(C)O1 (configuration not stated)	0.8	-19	0.6	40	19	-6
O=C(Cn1cc(C(=O)C2CC2)c2ccccc21)NCc1ccc2c(c1)OCO2	0.2	-12	0.7	32	81*	-7
Cn1cc(SCC(=O)NCc2ccc3c(c2)OCO3)c2ccccc21	0	x	0.3	69*	100*	x
CCOC(=O)c1nnn(-c2nonc2N)c1-c1ccccc1	0.3	-13	0.8	18	72*	4
COc1ccc(CNC2=CC(=O)CC(C)(C)C2)cc1	0.9	12	0.9	11	12	-18
c1cnc(SCCOc2ccc3c(c2)CCC3)nc1	0.9	-5	0.8	23	14	1
CCOC(=O)CNC(=O)c1c(C)nn(-c2ccccc2)c1Cl	0.9	9	1	4	8	-3
CCNC(=O)O/N=C(\C)c1sc(-c2ccc(Cl)cc2)nc1C	0.6	23	0.8	24	41	-6
COc1ccc(CCNC(=O)CC2COc3ccccc3O2)cc1OC (configuration not stated)	0	-4	0	97*	97*	-12
COc1cccc(-c2nc(N3CCC(C)CC3)c3ccccc3n2)c1O	1	-5	0.6	42	2	5
CCNc1nc(NC(C)C)nc(Oc2ccc(OCCOc3ccc(C)cc3)nn2)n1	0.6	-8	0.7	28	40	-9
CCOC(=O)C1CCCN(S(=O)(=O)c2ccc(OC)c3ccccc23)C1 (configuration not stated)	0	19	0.8	21	98*	-2
c1ccc2c(c1)nnn1c3ccccc3nc21	0.3	0	0.4	62*	73*	-1
